Screens as filed in PubChem BioAssay.
CYP2C19 act = cytochrome P450 2C19 (human) activation | recombinant CYP2C19, luciferin-H EGE luminescence; hits give high values; 0 = fully inhibited enzyme, 1 = untreated enzyme | P33261 | 96,000 tested, under 10 active | activation factor at 5 µM;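 active means activation factor of at least 2 at 5 µM in the primary screen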
Target sequence (P33261 whole entry, looked up): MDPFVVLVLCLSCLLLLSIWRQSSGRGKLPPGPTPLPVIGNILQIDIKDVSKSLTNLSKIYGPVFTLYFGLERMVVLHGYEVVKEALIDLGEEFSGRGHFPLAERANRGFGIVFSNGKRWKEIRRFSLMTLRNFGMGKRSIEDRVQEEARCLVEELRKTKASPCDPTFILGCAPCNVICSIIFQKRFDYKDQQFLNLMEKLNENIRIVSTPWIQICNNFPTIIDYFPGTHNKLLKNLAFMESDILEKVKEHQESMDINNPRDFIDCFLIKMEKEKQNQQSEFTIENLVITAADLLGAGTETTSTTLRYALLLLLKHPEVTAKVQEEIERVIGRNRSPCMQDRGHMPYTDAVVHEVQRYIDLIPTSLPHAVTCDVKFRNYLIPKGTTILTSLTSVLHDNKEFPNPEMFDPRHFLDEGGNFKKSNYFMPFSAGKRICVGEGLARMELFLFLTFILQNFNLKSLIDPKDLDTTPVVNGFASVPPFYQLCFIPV
E-sel TNF inh = blocks E-selectin expression induced by TNF alpha; 120,000 tested, 0.71% active; inhibition, % at 2 µM; HUVEC TNFa-induced E-selectin immunofluorescence, high content;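 active means inhibition above the batch mean plus 3 SD, and confirmed as a hit on visual image review, cut at about 43% in these data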
F-actin modifier = modifiers of cytoskeleton assembly. inhibition, % at 2 µM. HUVEC TNFa F-actin phalloidin imaging, high content. 91,000 tested, 0.18% active;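 active means inhibition above the batch mean plus 3 SD and confirmed as a hit by visual image inspection, cut at about 30% in these data, passing the limit was not always enough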
CYP2C9 activ = increases human cytochrome P450 2C9 activity | P11712 | recombinant CYP2C9, luciferin-H conversion, luminescence; hits give high values; factor 1 = untreated enzyme, 0 = blocked | activation factor at 5 µM | 96,000 tested, 1.4% active;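 active means activation factor of 2 or more for CYP2C9 at a 5 µM dose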
CYP2C19 inhib = inhibitors of human CYP2C19 | 96,000 tested, 21% active | inhibition, % at 5 µM | CYP2C19 Supersomes, luciferin-H EGE luminescence, 30 min | AID 778;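 active means CYP2C19 inhibition above a set limit at 5 µM in the primary screen, cut at about 50% in these data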
CYP2C9 inhib = human CYP2C9 inhibition | P11712 | CYP2C9 Supersomes, luciferin-H conversion, luminescence | inhibition, % at 5 µM | 96,000 tested, 20% active | AID 777;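 active means blocking of liver enzyme CYP2C9 beyond about 50% at 5 µM, limit read from the data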
Large screens that a line does not name were inactive. A selection: hits, their analogues and other compounds. The true share with any hit is near 22%.

O=C(c1ccc2ccccc2c1)N1CCN(c2ccccc2)CC1	CYP2C19 inhib 62
COc1ccc(/C(C)=C2/SC(=S)N(CCC(=O)O)C2=O)cc1	none
Cc1nc2ccc(NC(=O)c3ccc(S(=O)(=O)N4CCOCC4)cc3)cc2s1	none
Cc1cc(C)n(CCSCC(=O)O)n1	none
COc1ccc(C2N(C(=O)CN3CCOCC3)CCN2S(=O)(=O)c2ccccc2)cc1 (configuration not stated)	none (no result: E-sel TNF inh)
CCCS(=O)(=O)N1CCC(Cc2ccc(OC)cc2)(C(=O)OCC)CC1	none (no result: CYP2C19 act, F-actin modifier, CYP2C9 activ, CYP2C19 inhib, CYP2C9 inhib)
O=C(/C(=C/c1ccccc1Cl)c1ccccc1)N1CCOCC1	none (no result: CYP2C19 act, F-actin modifier, CYP2C9 activ, CYP2C19 inhib, CYP2C9 inhib)
COc1ccccc1-c1noc(CCC(=O)Nc2ccccc2Cl)n1	CYP2C19 inhib 79
COc1cccc(-n2nnnc2SCC(=O)NC2CCCC2)c1	CYP2C9 activ 2
CCOC(=O)CSc1nnc(CSc2nc3ccccc3s2)n1C	none
COc1ccc2nc(NC(=O)C(NS(=O)(=O)c3cccs3)C(C)C)sc2c1 (configuration not stated)	CYP2C19 inhib 55, CYP2C9 inhib 63
Cc1ccc(C)c(OCC(=O)Nc2cc(C)on2)c1	none (no result: F-actin modifier)
O=C(CCSc1ccccc1)NCC1CCCO1 (configuration not stated)	CYP2C19 inhib 71.9
Cc1cccc(Nc2nc(NCc3ccco3)nc(N3CCOCC3)n2)c1	CYP2C19 inhib 82, CYP2C9 inhib 92
CC1CCCC(C)N1C(=O)COc1ccccc1F (configuration not stated)	none (no result: CYP2C19 act, F-actin modifier, CYP2C9 activ, CYP2C19 inhib, CYP2C9 inhib)
CCCS(=O)(=O)NCCc1cc2c(OC)ccc(OC)c2[nH]c1=O	none (no result: F-actin modifier)
C=CCn1c(CSc2nc3ccccc3s2)nnc1SCC(=O)OCC	CYP2C19 inhib 77.2
COc1ccc(CC(=O)NC2=NCCS2)cc1	CYP2C19 inhib 76.5
CCOc1ccc(Cl)cc1S(=O)(=O)n1cnc2ccccc21	CYP2C19 inhib 95
COc1ccc(S(=O)(=O)N2CCCC2C(=O)Nc2nnc(-c3cccnc3)s2)cc1 (configuration not stated)	CYP2C19 inhib 99 (no result: E-sel TNF inh)
COc1ccc(N2CCN(C(=O)CN(C)S(=O)(=O)c3cnc[nH]3)CC2)cc1	none (no result: CYP2C19 act, F-actin modifier, CYP2C9 activ, CYP2C19 inhib, CYP2C9 inhib)
Cc1ccccc1C(=O)OC1OC(=O)C(Cl)=C1N1CCOCC1 (configuration not stated)	none (no result: CYP2C19 act, F-actin modifier, CYP2C9 activ, CYP2C19 inhib, CYP2C9 inhib)
Cc1cccc(Oc2coc3cc(OC(=O)c4cc5ccccc5oc4=O)ccc3c2=O)c1	CYP2C9 activ 2.1
CS(=O)(=O)N1CCN(c2ccccc2NC(=O)CSc2ccc(Cl)cc2)CC1	CYP2C19 inhib 78.1, CYP2C9 inhib 86.6
Cc1ccc(S(=O)(=O)NC(CC(=O)NCc2ccco2)c2ccco2)cc1 (configuration not stated)	none (no result: E-sel TNF inh, F-actin modifier)
Cc1ccn(C(=O)c2ccc(NC(=O)C3CCCCC3)cc2)n1	none
Cc1ccc(-n2nnnc2SCC(=O)Nc2ccccc2N2CCCCC2)cc1C	CYP2C19 inhib 80
CC(C)CC(c1nnnn1CC1CCCO1)N1CCN(c2cccc(Cl)c2)CC1 (configuration not stated)	none (no result: CYP2C19 act, E-sel TNF inh, CYP2C9 activ, CYP2C19 inhib, CYP2C9 inhib)
Clc1ccc(-n2ncc3c(NCc4ccco4)ncnc32)cc1	none (no result: CYP2C19 act, F-actin modifier, CYP2C9 activ, CYP2C19 inhib, CYP2C9 inhib)
Cc1cc(C)c2cc(C(O)c3nnnn3Cc3ccccc3)c(=O)[nH]c2c1 (configuration not stated)	none
CS(=O)(=O)N1CCC(C(=O)N2CCc3ccccc3C2)CC1	CYP2C19 inhib 95
Cc1ccc(OCC(=O)Nc2ccc(F)cc2)cc1	CYP2C19 inhib 57.0
O=C(c1ccccc1)N(Cc1ccco1)C1CCS(=O)(=O)C1 (configuration not stated)	none
Cc1ccc(N(C(=O)Cc2cccs2)C(C(=O)NC2CCCCC2)c2ccccn2)cc1C (configuration not stated)	none (no result: CYP2C19 act, F-actin modifier, CYP2C9 activ, CYP2C19 inhib, CYP2C9 inhib)
CCOC(=O)c1sc(NC(=O)CSc2nc(-c3ccco3)cc(C(F)(F)F)n2)c(C(=O)OC(C)C)c1C	none (no result: CYP2C19 act, CYP2C9 activ, CYP2C19 inhib, CYP2C9 inhib)
O=C(CSc1n[nH]c(-c2ccc(S(=O)(=O)NC3CCCCC3)cc2)n1)N1CCCC1	CYP2C19 inhib 87.2, CYP2C9 inhib 51.3
CCOC(=O)CCN(Cc1cccs1)S(=O)(=O)c1ccc(Cl)cc1	CYP2C19 inhib 68
CCNC(=O)CCn1nc(-c2ccc(Cl)cc2)c2ccccc2c1=O	CYP2C19 inhib 65.0 (no result: E-sel TNF inh)
COC(=O)c1cn(C(=O)c2ccco2)c2ccccc12	none
COC(=O)Cn1nnc(-c2cccc(OC)c2)n1	none
Cc1ccc(-n2c(C)nc3c(cnn3-c3ccccc3Cl)c2=O)cc1C	CYP2C19 inhib 59 (no result: F-actin modifier)
O=C1c2cccnc2C(=O)N1Cc1ccccc1	none (no result: CYP2C19 act, F-actin modifier, CYP2C9 activ, CYP2C19 inhib, CYP2C9 inhib)
Cc1cc(=O)n2nc(-c3ccccc3)sc2c1C#N	E-sel TNF inh 95 (no result: F-actin modifier)
Cc1ccc(S(=O)(=O)Cn2nnnc2C(C(C)C)N2CCN(Cc3ccco3)CC2)cc1 (configuration not stated)	none
COc1ccc(OC)c(NC(=O)COC(=O)/C=C/c2ccc(Cl)cc2)c1	none (no result: CYP2C19 act, F-actin modifier, CYP2C9 activ, CYP2C19 inhib, CYP2C9 inhib)
CCN(CC)CC#CCC(C)(c1ccccc1)c1ccccc1	CYP2C19 inhib 93.6, CYP2C9 inhib 71.6
Cc1ccc(-c2cc(NC(=O)CCl)n(-c3ccccc3)n2)cc1	E-sel TNF inh 86, CYP2C19 inhib 96, CYP2C9 inhib 75
Cc1ccccc1NC(=O)Cn1nnc(-c2ccc(N3CCOCC3)cc2)n1	none
Cc1cc(NC(=O)CSc2nc3ccc(Cl)cc3[nH]2)no1	CYP2C9 inhib 62.1
COc1ccc(CCN(C(=O)C(F)(F)F)C(C(=O)NC2CCCC2)c2cccs2)cc1OC (configuration not stated)	CYP2C19 inhib 85, CYP2C9 inhib 88
COc1ccc(CCN(Cc2ccccn2)C(=S)Nc2cccc(C)c2)cc1OC	none (no result: CYP2C19 act, F-actin modifier, CYP2C9 activ, CYP2C19 inhib, CYP2C9 inhib)
O=C(OCc1cnc(Cl)s1)c1ccccc1Cl	CYP2C19 inhib 77
CCCNC(=O)COC(=O)c1ccc(OCC(=O)Nc2ccccc2OC)c(OC)c1	none (no result: E-sel TNF inh)
COc1cc(OC)c(OC)cc1/C=N/NC(=S)NCC1CCCO1 (configuration not stated)	CYP2C9 inhib 65.2
CC(C)(C)Nc1nc(NC(C)(C)C)nc(-n2ccnc2)n1	CYP2C9 inhib 63
COc1cc(SC)ccc1C(=O)NCC1CCCO1 (configuration not stated)	CYP2C19 inhib 60
CCOC(=O)C1C(c2cccc(Cl)c2Cl)NC(=O)NC1(O)C(F)(F)F (configuration not stated)	none
CC(C)C(=O)Nc1ccccc1C(=O)OCC(=O)c1ccc2c(c1)OCCO2	none (no result: CYP2C19 act, F-actin modifier, CYP2C9 activ, CYP2C19 inhib, CYP2C9 inhib)
CCOc1ccc(C2CC(c3ccccc3)Nc3nc(N)nn32)cc1 (configuration not stated)	CYP2C9 inhib 51 (no result: F-actin modifier)
CN(CCCNS(=O)(=O)c1cccc2cccnc12)Cc1ccccc1	CYP2C9 activ 2.5 (no result: E-sel TNF inh)
COc1ccc(CNC(=O)Nc2cccs2)cc1OC	none (no result: E-sel TNF inh)
